# A selection: hits, their analogues and other compounds. The true share with any hit is near 10%.
# GPT2 inh: inhibitors of human GPT2 alanine aminotransferase; Q8TD30; Recombinant GPT2, coupled pyruvate oxidase/HRP Amplex Red fluorescence; Potency, µM (titrated, usually from 57.7 µM), inactives show top-dose activity change, negative = inhibition, usual class: inhibitors; 0.25% of 100,000 active; AID 1671188; also: nearly all actives have a fitted effect of over 60% in size
# Target sequence (Q8TD30 whole entry, looked up): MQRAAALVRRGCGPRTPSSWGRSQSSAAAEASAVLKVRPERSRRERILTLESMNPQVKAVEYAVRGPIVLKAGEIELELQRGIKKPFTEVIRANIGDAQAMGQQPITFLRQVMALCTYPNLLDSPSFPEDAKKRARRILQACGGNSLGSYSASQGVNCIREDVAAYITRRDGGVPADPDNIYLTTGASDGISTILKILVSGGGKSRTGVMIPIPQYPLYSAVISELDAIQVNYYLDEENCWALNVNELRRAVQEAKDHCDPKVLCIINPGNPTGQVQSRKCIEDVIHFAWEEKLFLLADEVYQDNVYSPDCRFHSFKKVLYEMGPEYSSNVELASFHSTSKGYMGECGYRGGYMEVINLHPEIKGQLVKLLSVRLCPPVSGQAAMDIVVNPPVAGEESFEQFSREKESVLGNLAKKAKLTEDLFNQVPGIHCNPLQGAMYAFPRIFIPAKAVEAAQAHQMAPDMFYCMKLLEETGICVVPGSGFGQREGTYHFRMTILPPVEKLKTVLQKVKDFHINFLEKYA
#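 Fluorescence of coupled pyruvate oxidase/HRP/Amplex Red system (50uM Amplex, 30 min, dark) reports pyruvate formed by GPT2. Enzyme reaction: 10ng/uL GPT2, 2mM L-alanine, 250uM a-KG, 30 min room temperature, pH 7.5; 50uM AOA control.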
# HEK293 tox: kills HEK 293 cells; HEK 293 viability, ATP luminescence (CellTiter-Glo), 48-72 h; Potency, µM (top dose mostly 115 µM), for inactives: at the highest dose activity change, negative = cytotoxicity, actives largely listed as inhibitors; 6.6% of 94,000 active; AID 1345083; also: nearly all actives have a fitted effect of over 60% in size
#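 Cytotoxicity was scored by loss of ATP-coupled luminescence (CellTiter-Glo) in HEK 293 cells. Compound treatment ran 48 or 72 hr at 37 degree Celsius, 5% CO2, 95% humidity.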
# hNpr1 antagonist: blocks ANP-stimulated signaling of human Npr1 receptor; P16066; HEK293 hNpr1 GloSensor cGMP, ANP-stimulated luminescence; Potency, µM (titrated, usually from 46.3 µM), for the others: at the highest dose activity change, negative = inhibition, usual class: inhibitors; 1.6% of 76,000 active; AID 1347048; calls by dose curve; also: nearly all actives have a fitted effect of over 60% in size
#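 HEK293 cells stably expressing human Npr1 and cGMP GloSensor pGS-40F, loaded 2 h with 2% GloSensor reagent, given compound 30 min at room temperature. Luminescence read before and 20 min after 0.1 nM hNppA.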
# FLuc inh: blocks purified firefly luciferase enzyme activity. 2.5% of 76,000 active. Potency, µM (titrated, usually from 115 µM), hits mostly inhibitors. purified P. pyralis luciferase, luminescence, biochemical; also: nearly all actives have a fitted effect of over 65% in size
#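 Cell-free enzyme assay, 10nM P. pyralis luciferase, luciferin and ATP each at 10uM. Inhibition profiled over a 6-point titration, read as luminescence.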
# 3T3 cytotox: kills NIH 3T3 cells | NIH 3T3 viability, CellTiter-Glo ATP luminescence, 48-72 h | Potency, µM (top dose mostly 96.7 µM), without a hit: at the highest dose activity change, negative = cytotoxicity, hits mostly inhibitors | 4.3% of 94,000 active; also: nearly all actives have a fitted effect of over 55% in size
#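 Cytotoxicity is measured as loss of cellular ATP: NIH 3T3 cells (400/well) are exposed to compound for 48 or 72 hr at 37 °C, then CellTiter-Glo luminescence is imaged after 10 min at room temperature.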
# Starred values were filed as active, the others as inactive; i = inactive; ? = inconclusive; / = not tested or not shown; [ ] = another dose, or the depositor's remark. Unless noted, calls follow the shape of the dose curve; as a rule, active = well fitted curve in the direction sought with a large enough effect; inconclusive = small, poorly fitted or top-dose-only effect, or another doubt; inactive = no such curve, though single readings can be large; an effect the other way counts as inactive or inconclusive. % is scaled to controls: 0 for no effect and ±100 for the full control effect; potency is read from the fitted curve at half-maximal effect.
SMILES,GPT2 inh,HEK293 tox,hNpr1 antagonist,FLuc inh,3T3 cytotox
Cc1noc2c(-c3cccc(CO)c3)cc(-c3cccc(C(F)(F)F)c3)nc12,-6%[88.5 µM],45µM*,-3%[70.6 µM],i,25µM*
NCCCC(=O)N1CCC2(CC1)CN(C(=O)c1ccc(Cl)cc1)CCO2,-3%,3%,/,/,32µM*
O=C(NC1CCCN(c2cc(-c3ccccc3)[nH]n2)C1)c1c[nH]c2ccccc12 (stereo not given),?,?,-19%,40µM*,?
CN(Cc1cccn1C)[S+](=O)([O-])c1cccc(C(F)(F)F)c1,i,-11%[172 µM],17%[70.6 µM],i,-24%[138 µM]
COc1ccccc1CNC(=O)[C@@H]1Cc2c[nH]c3cccc(c23)[C@H](CC(C)C)N1,2%[88.5 µM],35µM*,-20%[70.6 µM],i,28µM*
COC(=O)C1=C(C)N=C2SC=C(CC(=O)NCc3ccccc3)N2C1c1ccccc1C (stereo not given),i,45µM*,-5%,i,?
Cc1nn2c(c1-c1ccccc1-c1ccccc1)N(Cc1ccc(OCC(=O)O)cc1)CCC2,0%,?,-25%,i,?
CCc1nc2c(c(-c3ccc(OC)cc3)n1)CCN(C(=O)c1ccccc1OC)CC2,i,-5%,/,/,?
COc1ccccc1CCC(=O)N1CCC2(CC1)N=C(c1ccc(C)cc1)NO2,?,-25%,-13%,i,-29%
CCCC(=O)N1CC(c2nc(C)no2)C2(CCOCC2)C1 (stereo not given),-18%,-11%,5%,i,-15%
C=CCn1cc2c3c(cccc31)[C@H](CC(C)C)N[C@H](C(=O)NCCOC)C2,2%[88.5 µM],56µM*,-2%[70.6 µM],?,89µM*
CCS(=O)(=O)N(C1CC1)C1CCOC2(CCN(C(=O)c3ccccc3OC)CC2)C1 (stereo not given),i,1%,4%,i,-11%
Cc1cccc(CN2CCNc3cc(Nc4cccnc4)ncc3C2)c1,1%[88.5 µM],?,0%[70.6 µM],i,?
COc1cccc(CC(=O)N2CCC(Cc3nc(-c4ccncc4)n[nH]3)C2)c1 (stereo not given),i,13µM*,-15%,i,?
CC(CNC(=O)CCc1ccc2c(c1)CN(S(C)(=O)=O)CCO2)c1ccccc1 (stereo not given),1%,?,-2%,i,-25%
COc1cccc(CNC(=O)c2c(C)oc3ccn(Cc4ccc(F)cc4)c(=O)c23)c1,i,40µM*,-19%,i,?
CC(=O)Nc1cccc(-c2ccc3ncn(-c4ccc(F)cc4F)c(=O)c3n2)c1,-3%[88.5 µM],89µM*,-2%[70.6 µM],i,?
COC(=O)[C@@H]1Cc2c([nH]c3ccccc23)[C@H]2C[C@@H](NCCNC(C)=O)C[C@@H](c3ccc(C)cc3)N21,-4%,28µM*,-12%,i,28µM*
O=C1CC[C@H](C(=O)N2CCCCC2)N1,-5%,/,/,/,/
Fc1ccc(CN2CC[C@H](c3nnc(Cc4ccccc4)o3)C2)cc1F,-28%[88.5 µM],?,0%[70.6 µM],i,?
Oc1ccccc1CN1CCNc2cnc(OCc3cccnc3)cc2C1,3%[88.5 µM],100µM*,?,i,-19%[138 µM]
O=C(O)CCCC[C@@H]1CCSS1,-25%,/,/,/,/
Nc1ccc2ncnc(N3CCCC3)c2c1,2%,?,-9%,i,-22%
COc1ccc(C(=O)Nc2ccc3n(c2=O)C[C@H]2C[C@@H]3CN(S(=O)(=O)c3ccc(OC)cc3)C2)cc1,3%,?,-2%,8.9µM*,-21%
CC(C)NC(=O)C[C@@H]1c2nc(NC(=O)c3ccc(F)cc3)sc2C[C@@H]2[C@](C)(CO)[C@H](O)CC[C@]21C,2%,i,2%,i,-1%

# Bioassay records deposited in PubChem by National Center for Advancing Translational Sciences (NCATS).
